Test results from PubChem BioAssay.
Calls of active or inactive are those of the source.

Experiments:
[1] = small molecules captured by biotinylated probe aFSTL3 – biochemical, small-molecule microarray, fluorescence 635/667, stem cell growth factor project, primary screen (AID 1064); conditions: higher = more signal;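 note: measures binding of the biotinylated anti-FSTL3 antibody to printed compounds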
[2] = binders from COS7 lysate, DM2A8 probe, primary screen, torsin A project, cell lysate, small-molecule microarray, fluorescence 635/667 (AID 1065); conditions: higher = more signal, COS7 lysate expressing mutant human TOR1A
[3] = small molecules captured by biotinylated probe aFGF2 – biochemical, small-molecule microarray, fluorescence 635/667, stem cell growth factor project, primary screen (AID 1067); conditions: higher = more signal;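 note: measures binding of biotinylated aFGF2 protein to printed compounds on slides; z-score merges feature fluorescence and signal-to-noise across triplicate slides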
[4] = small molecules captured by biotinylated probe aFGF10 – biochemical, small-molecule microarray, fluorescence 635/667, stem cell growth factor project, primary screen (AID 1071); conditions: higher = more signal;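 note: score merges 667 nm spot intensity and signal to noise from triplicate slides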
[5] = molecular target: Neurogenic locus notch homolog protein 2 (Homo sapiens) (UniProt Q04721); assay: small molecules binding Notch2 protein – biochemical, small-molecule microarray, 635 nm fluorescence, stem cell growth factors, primary screen (AID 1073); conditions: higher = more signal
[6] = molecular target: Pro-neuregulin-1, membrane-bound isoform (Homo sapiens) (UniProt Q02297); assay: small molecules binding neuregulin-1 protein – biochemical, small-molecule microarray, fluorescence 635/667, psychiatric disease protein project, primary screen (AID 1075); conditions: NRG1 binding, 635 nm fluorescence, higher = more signal;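 note: score combines 667 nm spot fluorescence with signal to noise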
[7] = tested on: Neuregulin-1 EGF-like domain; assay: small molecules binding NRG1 EGF domain – biochemical, small-molecule microarray, 635 nm fluorescence, primary screen (AID 1081); conditions: higher = more signal;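 note: binding of the protein to compounds printed on small-molecule microarray slides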
[8] = FRG1 expression reporter modulators in myotubes – cell-based, C2C12 myotubes, firefly/Renilla luciferase, luminescence, FRG1 inhibition for FSHD, primary screen (AID 1084); conditions: FRG1 promoter luciferase, higher = more signal, called active from +8 up or from −8 down
[9] = small molecules captured by biotinylated probe aFST – biochemical, small-molecule microarray, fluorescence 635/667, stem cell growth factor project, primary screen (AID 1086); conditions: higher = more signal;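 note: score merges 667 nm fluorescence with signal-to-noise of each printed compound spot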
[10] = binders of probe aHhip on microarray, primary screen, stem cell growth factor project, biochemical, small-molecule microarray, fluorescence 635/667 (AID 1087); conditions: higher = more signal;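 note: score merges spot fluorescence at 667nm with spot signal to noise ratio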

Neurogenic locus notch homolog protein 2 (Homo sapiens), sequence (Q04721 whole entry, looked up, canonical isoform): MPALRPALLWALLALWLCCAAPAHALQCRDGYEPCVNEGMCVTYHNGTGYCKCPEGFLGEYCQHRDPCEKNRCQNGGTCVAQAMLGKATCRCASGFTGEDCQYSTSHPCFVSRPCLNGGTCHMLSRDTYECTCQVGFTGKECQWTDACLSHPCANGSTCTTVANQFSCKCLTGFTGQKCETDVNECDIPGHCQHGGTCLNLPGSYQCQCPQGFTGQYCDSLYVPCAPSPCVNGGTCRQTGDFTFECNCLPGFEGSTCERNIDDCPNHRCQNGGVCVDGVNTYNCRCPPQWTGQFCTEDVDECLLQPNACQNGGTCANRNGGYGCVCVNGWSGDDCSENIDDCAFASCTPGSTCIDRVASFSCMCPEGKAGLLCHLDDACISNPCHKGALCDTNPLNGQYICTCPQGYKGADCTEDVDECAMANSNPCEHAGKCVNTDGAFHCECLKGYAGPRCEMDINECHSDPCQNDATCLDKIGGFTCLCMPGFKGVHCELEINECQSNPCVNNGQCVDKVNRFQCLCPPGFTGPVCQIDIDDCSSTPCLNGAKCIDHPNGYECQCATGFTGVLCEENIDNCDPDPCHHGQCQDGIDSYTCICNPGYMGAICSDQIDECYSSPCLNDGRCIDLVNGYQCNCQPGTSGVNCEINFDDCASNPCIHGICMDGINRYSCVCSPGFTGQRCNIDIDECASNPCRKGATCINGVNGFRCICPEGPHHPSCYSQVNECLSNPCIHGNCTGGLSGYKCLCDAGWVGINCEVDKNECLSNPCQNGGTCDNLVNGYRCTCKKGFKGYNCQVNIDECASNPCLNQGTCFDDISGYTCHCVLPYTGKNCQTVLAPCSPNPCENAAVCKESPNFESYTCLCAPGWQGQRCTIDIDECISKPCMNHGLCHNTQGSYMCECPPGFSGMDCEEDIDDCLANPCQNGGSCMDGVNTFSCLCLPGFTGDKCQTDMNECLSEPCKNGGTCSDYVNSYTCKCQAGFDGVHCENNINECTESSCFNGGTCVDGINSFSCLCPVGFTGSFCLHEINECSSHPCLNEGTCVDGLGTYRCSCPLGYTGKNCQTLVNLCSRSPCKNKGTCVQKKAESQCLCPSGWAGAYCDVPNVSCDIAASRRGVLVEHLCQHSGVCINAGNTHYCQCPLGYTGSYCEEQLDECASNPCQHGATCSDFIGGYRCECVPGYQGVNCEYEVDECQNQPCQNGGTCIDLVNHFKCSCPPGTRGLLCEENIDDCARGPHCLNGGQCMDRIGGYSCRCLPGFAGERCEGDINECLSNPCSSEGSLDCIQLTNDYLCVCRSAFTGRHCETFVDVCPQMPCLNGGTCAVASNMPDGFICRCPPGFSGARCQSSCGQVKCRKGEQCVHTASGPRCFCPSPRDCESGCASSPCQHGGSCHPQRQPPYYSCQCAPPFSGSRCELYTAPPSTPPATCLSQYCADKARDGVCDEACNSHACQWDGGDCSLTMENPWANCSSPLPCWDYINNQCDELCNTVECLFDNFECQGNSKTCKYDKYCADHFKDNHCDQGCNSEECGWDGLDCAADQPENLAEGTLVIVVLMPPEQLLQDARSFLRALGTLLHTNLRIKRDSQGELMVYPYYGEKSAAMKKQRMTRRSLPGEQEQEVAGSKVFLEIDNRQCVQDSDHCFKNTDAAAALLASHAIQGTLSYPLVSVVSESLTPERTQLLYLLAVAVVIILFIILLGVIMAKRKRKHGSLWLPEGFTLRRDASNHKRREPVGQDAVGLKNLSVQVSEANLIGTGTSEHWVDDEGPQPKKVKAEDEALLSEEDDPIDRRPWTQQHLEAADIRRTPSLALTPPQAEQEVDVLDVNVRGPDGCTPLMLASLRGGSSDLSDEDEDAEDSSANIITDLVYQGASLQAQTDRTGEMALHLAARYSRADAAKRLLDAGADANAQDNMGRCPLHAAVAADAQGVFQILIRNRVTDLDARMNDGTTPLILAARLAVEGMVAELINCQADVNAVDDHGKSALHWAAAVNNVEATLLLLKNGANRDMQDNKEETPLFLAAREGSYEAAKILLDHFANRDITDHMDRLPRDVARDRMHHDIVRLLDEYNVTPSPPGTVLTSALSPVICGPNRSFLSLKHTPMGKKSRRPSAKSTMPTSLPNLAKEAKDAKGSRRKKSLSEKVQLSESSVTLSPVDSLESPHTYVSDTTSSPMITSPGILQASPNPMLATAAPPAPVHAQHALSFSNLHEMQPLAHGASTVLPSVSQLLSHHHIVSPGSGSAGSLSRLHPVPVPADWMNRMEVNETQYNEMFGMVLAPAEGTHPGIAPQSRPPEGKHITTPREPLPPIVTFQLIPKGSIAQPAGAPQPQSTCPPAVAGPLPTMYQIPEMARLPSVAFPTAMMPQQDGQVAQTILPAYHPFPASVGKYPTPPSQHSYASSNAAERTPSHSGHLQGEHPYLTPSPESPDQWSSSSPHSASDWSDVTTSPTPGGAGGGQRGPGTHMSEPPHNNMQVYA
Pro-neuregulin-1, membrane-bound isoform (Homo sapiens), sequence (Q02297 whole entry, looked up, the tested form may be a part, canonical isoform): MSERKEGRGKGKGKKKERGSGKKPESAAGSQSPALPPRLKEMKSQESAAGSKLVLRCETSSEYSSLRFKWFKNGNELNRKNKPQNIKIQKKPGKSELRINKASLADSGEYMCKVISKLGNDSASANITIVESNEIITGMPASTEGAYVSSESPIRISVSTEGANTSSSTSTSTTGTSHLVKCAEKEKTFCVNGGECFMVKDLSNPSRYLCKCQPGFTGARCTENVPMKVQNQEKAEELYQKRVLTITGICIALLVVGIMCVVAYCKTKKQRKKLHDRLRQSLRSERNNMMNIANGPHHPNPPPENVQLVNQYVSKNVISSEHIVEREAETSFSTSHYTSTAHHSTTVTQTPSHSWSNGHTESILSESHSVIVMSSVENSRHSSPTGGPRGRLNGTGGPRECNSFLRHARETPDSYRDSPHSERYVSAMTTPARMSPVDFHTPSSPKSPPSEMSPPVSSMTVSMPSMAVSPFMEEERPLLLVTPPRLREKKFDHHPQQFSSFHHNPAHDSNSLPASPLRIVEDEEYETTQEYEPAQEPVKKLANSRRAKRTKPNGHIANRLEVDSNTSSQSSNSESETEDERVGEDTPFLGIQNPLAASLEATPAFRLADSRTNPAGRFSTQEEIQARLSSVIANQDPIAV

SMILES | composite z-score [1] | composite z-score [2] | composite z-score [3] | composite z-score [4] | composite z-score [5] | composite z-score [6] | composite z-score [7] | z-score [8] | composite z-score [9] | composite z-score [10]
CCOC(=O)C[C@H]1[C@H](OC(=O)c2ccc(-c3ccccc3)cc2)[C@@H](NC(=O)CC(C)C)c2cc(OCCCO)ccc2N1C(=O)c1ccc2ccccc2n1 | -0.459 | 0.176 | -0.149 | 0.205 | 0.458 | 0.491 | 0.76 | 0.375 (inactive) | 0.185 | 0.1
C[N+](C)(C)CCCCCCNC(=O)[C@@H]1C[C@@H]2C(=O)N3CCC[C@H]3C(=O)N2[C@@H]1c1ccc(O)cc1 | -0.138 | 1.74 | -0.0788 | 0.571 | 0.43 | 0.317 | 1.34 | 3.36 (inactive) | 0.648 | 0.21
O=C1O[C@@H](c2ccccc2)[C@@H](c2ccccc2)N2[C@@H](c3ccc(O)cc3)[C@]3(C(=O)Nc4ccc(C#CCCO)cc43)[C@@H](C(=O)N3CCN(c4ncccn4)CC3)[C@H]12 | -1.14 | -0.307 | -0.265 | 0.204 | 0.973 | 0.564 | 1.35 | -1.55 (inactive) | -0.925 | -1.27
CC(=O)NCCCC[C@@H]1NC(=O)[C@@H]2C[C@H](C(=O)NCCCCCN)[C@H](c3ccc(O)cc3)N2C1=O | 0.95 | 1.25 | 0.088 | 0.864 | 0.702 | 0.995 | 1.43 | 0.604 (inactive) | 0.491 | -0.334
COCC(=C=CC[C@H](O)c1ccccc1OCCO)C[C@H](O)c1ccccn1 | -0.109 | -0.169 | -0.128 | 0.4 | -0.548 | -0.409 | 0.0876 | -0.996 (inactive) | 0.0547 | -0.0994
CCCCC=C[C@@H](NC(=O)OCc1ccccc1Cl)c1ccccc1 | 0.983 | 0.199 | 0.583 | 0.711 | 1.59 | 1.51 | 1.19 | 1.31 (inactive) | 2.81 | 0.996
CC(C)C[C@@H]1NC(=O)[C@@H]2C[C@H](C(=O)NCCCCCCN)[C@H](c3cccc(OCCO)c3)N2C1=O | 0.0713 | -0.262 | 0.107 | 0.655 | 0.928 | 1.98 | 1.44 | 1.32 (inactive) | 0.819 | -0.121
CCCNC(=O)[C@@]1(Sc2ccc(C)cc2)CC(=O)N(C2Cc3ccccc3C2)[C@@H]1c1ccc(CO)cc1I | 0.427 | 0.31 | -0.103 | 0.0119 | -0.445 | 0.917 | 1.01 | -0.653 (inactive) | -0.227 | 0.0505
O=C1OCCC/C=C\[C@H]2OC34C=CCN(c5ccc6ccccc6c5)C(=O)[C@H]3N(CCO)C(=O)[C@@H]4C12 (stereo not given in full) | 0.24 | -0.514 | -0.159 | -0.818 | -1.23 | 1.6 | 1.04 | 0.751 (inactive) | -0.667 | -0.423
CCOC(=O)C[C@H]1[C@H](OC(=O)Cc2ccc3c(c2)OCO3)[C@@H](NC(=O)c2ccc3ccccc3n2)c2cc(OCCCO)ccc2N1C(=O)c1ccccc1 | -0.0059 | 0.111 | 0.051 | 0.202 | 0.64 | 0.405 | -0.111 | 1.15 (inactive) | 0.23 | -0.069
COc1ccc([Si](C)(C)[C@@H]2[C@@H](CC(=O)N3CCC[C@H]3CO)O[C@]3(C(=O)N(Cc4cccc(N5C(=O)COc6ccccc65)c4)c4ccccc43)[C@H]2C)cc1 | -0.222 | 0.203 | -0.112 | 0.428 | -0.173 | 1.35 | 1.12 | -0.234 (inactive) | 0.824 | 0.103
C=CCC(OC(C)=O)[C@@H]1[C@@H](N(Cc2ccc(-c3cccc(C(F)(F)F)c3)o2)C(=O)c2ccc(-c3ccccc3)cc2)c2cc(OCCCO)ccc2N1C(=O)Cc1ccc2ccccc2c1 (stereo not given in full) | -0.414 | -0.732 | -0.0454 | -0.342 | -0.753 | -0.337 | -0.0291 | -0.0069 (inactive) | 1.09 | 0.0156
COc1ccc([Si](C)(C)[C@@H]2[C@@H](CCO)O[C@]3(C(=O)N(Cc4ccccc4)c4ccc(NC(=O)[C@H](C)O)cc43)[C@H]2C)cc1 | -0.441 | 0.383 | -0.0505 | 0.8 | 1.23 | 1.13 | 1.13 | -3.84 (inactive) | 0.559 | 0.162
CC(CO)N1C(=O)[C@@H]2[C@H]3C(=O)OCC=C[C@H]3OC23C=CCN(Cn2nnc4ccccc42)C(=O)[C@@H]13 (stereo not given in full) | 0.12 | -0.699 | -0.207 | -0.729 | -1 | 1.88 | 0.694 | 0.246 (inactive) | -0.391 | -0.0994
CCOC(=O)C=Cc1cccc(C)c1O | -0.071 | -0.232 | -0.0348 | -0.0154 | 0.177 | 0.306 | -0.155 | 1.5 (inactive) | -0.488 | -0.236
CC1=C2[C@@H](CCc3ccccc3)OB(O)C[C@@H]2[C@@H]2C(=O)N(C)C(=O)[C@@H]2C1 | -0.366 | -0.19 | -0.104 | 0.496 | 0.849 | 1.09 | -0.0884 | 1.26 (inactive) | 0.438 | -0.171
